Results from PubChem BioAssay (NCI).
This is part of a sample that, as a whole, favours compounds with a hit. Of some 83,000 tested, about 20% had one in any assay.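 Interpretation: 100, growth as untreated; towards 0, rising growth inhibition; 0, no net growth; 0 to -100, cell death. Compounds scoring below 10 were considered active.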 Values without a mark were called inactive. Activity calls are given as the source filed them.

These compounds were tested on UO-31 renal (assay: NCI-60 one-dose screen, 48 h (100 = growth as untreated, 0 = no growth, -100 = all killed)). Details: 10 µM unless noted.

| Structure (SMILES) | growth |
| --- | --- |
| COc1ccc(C(O)c2cc3c(N)c(C(=O)Nc4cccc(Br)c4)sc3nc2C)cc1 (configuration not stated) | 22.9% |
| CC/C(=C(/c1ccc(Cl)cc1)c1ccc(OCCN2CCCCC2)cc1)c1ccc(OC)cc1 | 66.2% |
| CCOC(=O)c1c2c(n3cccc(F)c13)C(=O)c1ncccc1C2=O | -28.5% (active) |
| CC(=O)O[C@@H]1C[C@]2(C(C)C)O[C@@]1(C)[C@@H]1CCC(C)=C1[C@@H]2OC(=O)/C=C/c1ccccc1 | 60.5% |
| O=C(O)c1ccc(-n2cc(/C=N/Nc3ccccc3)c(-c3ccc(F)cc3F)n2)cc1 | 13% |
| O=C(NCc1ccc(Cl)cc1Cl)C1CCC(=O)N1c1cccs1 (configuration not stated) | 83.1% |
| CCSc1oc(-c2ccccc2)nc1[P+](c1ccccc1)(c1ccccc1)c1ccccc1 | -31.3% (active) |
| O=C1C(=O)N(Cc2ccc(-c3ccccc3)cc2)c2ccc(OC(F)(F)F)cc21 | 45.5% |
| Cc1nc2sc(C(=O)Nc3ccc(Br)cc3)c(N)c2cc1C(O)c1ccccc1 (configuration not stated) | 62.1% |
| O=C(Cn1cc(CSc2nc3ccccc3o2)nn1)Nc1ccc(F)cc1F | 103% |
| COC(=O)c1nc(-c2ccc(C)cc2)oc1S(=O)(=O)c1cccc(OC)c1 | 90.3% |
| COc1ccc(C/C(C)=C(/c2ccc(OCCN(C)C)cc2)c2ccc(OC(=O)NCc3ccccc3)cc2)cc1 | 46.4% |
| COc1ccc(/C=C(\C#N)n2nnc3cc(F)c(F)cc32)cc1 | 52.8% |
| COC(=O)c1c2c(c(C)[n+]([O-])c1C)C(=O)C(NCc1cccc(OC)c1)=CC2=O | 76.8% |
| COc1ccc(-c2nc3cc(C(=O)NCc4ccccc4)ccc3n2C2CCCCC2)cc1 | 61.6% |
| CCN(CC)CCn1c2ccc(OC)cc2c2sc3cc(OC)ccc3c(=O)c21 | 8.29% (active) |
| COc1ccc(C(=O)N2c3ccccc3Sc3ccccc32)c(OC)c1 | 48.3% |
| CCN1CCN(C(=O)[C@]23CCC(C)(C)C[C@@H]2C2=CC[C@@H]4[C@@]5(C)CCC(=O)C(C)(C)[C@@H]5CC[C@@]4(C)[C@]2(C)CC3)CC1 | 34.1% |
| Clc1ccc2c(NC3CCC(N4CCOCC4)CC3)ccnc2c1 (configuration not stated) | 75.3% |

| Structure (SMILES) | growth |
| --- | --- |
| CCCOC(=O)Nc1nc2ccc(SCC(C)C)cc2s1 | 44.8% |
| COc1ccc(Nc2ncc(Br)c(NCCCNC(=O)c3cccs3)n2)cc1 | -0.36% (active) |
| N#Cc1c(-c2ccccc2)cc(-c2ccc(Nc3nc(Nc4ccc(Cl)cc4)nc(Nc4ccc(Cl)cc4)n3)cc2)nc1N | -82.4% (active) |
| COC(=O)c1c(C)c2n(c1C)C(=O)C(c1ccccc1)=C2 | 57.9% |
| COc1ccc(Nc2ncc(Br)c(NCCCNC(=O)C3CCCC3)n2)cc1 | -30.8% (active) |
| C=CCn1c(C)nc2ccc(Nc3nc(Nc4ccc5nc(C)n(CC=C)c5c4)c4ccccc4n3)cc21 | -91.4% (active) |
| O=C(O)c1cn(C2CC2)c2cc(N3CCN(Cc4ccc5ccccc5c4O)CC3)c(F)cc2c1=O | 42.2% |
| N#C/C(=C\c1c(-c2ccccc2)[nH]c2ccccc12)C(N)=O | 93.4% |
| COc1ccc(C2CC(c3ccc(Nc4nc(Nc5ccccc5)nc(Nc5ccccc5)n4)cc3)=NN2C(C)=O)cc1 (configuration not stated) | 78.3% |
| COc1cc2c(c(OC)c1OC)CCC(c1cccc(C(=O)Nc3cccc(Cl)c3)c1)O2 (configuration not stated) | 40.8% |
| COc1cc(OCc2cccc(Br)c2C)cc(OC)c1C=O | 71.8% |
| COC1=CC(c2ccc[nH]2)=N/C1=C\c1[nH]c(C)c(C(=O)OC(C)C)c1C | -87.5% (active) |
| CCCc1c(OC(=O)c2ccccc2)nc2[nH]c(=O)sc2c1C | 82.3% |
| CN(C)c1ccc(-c2c(C#N)c(N)nn2C(=O)c2ccc(NC(=O)c3ccccn3)cc2)cc1 | 80.7% |
| CC1CCN(CCOc2ccc(CNc3ccc4nc(CCC5CCCCC5)[nH]c4c3)cc2)CC1 | -31.9% (active) |
| COc1cc2c(cc1OCCCN1CCN(CCCOc3cc4c(cc3OC)C(=O)N3CCC[C@H]3C=N4)CC1)C=CC(C)(C)O2 | -58.8% (active) |
| Oc1c(I)cc(I)cc1CNCCN(Cc1ccccn1)Cc1ccccn1 | -89.4% (active) |
| O=CN1N=C(c2cccc(Nc3ccnc4cc(Cl)ccc34)c2)CC1c1ccccc1 (configuration not stated) | 10.6% |
